Laboratory results reported in PubChem BioAssay AID504329 (Southern Research Specialized Biocontainment Screening …, 2011).
Out of some 340,000 compounds screened, about 1,000 (0.29%) were called active. A selection follows. Potency and affinity values are given separately. A number with no mark means an inactive call. Cut-off read from the data, not from the text of the source: inconclusive = inhibition above about 27% without an active follow-up result; inactive = below that.

Assay: NS1A inhibition, H1N1 influenza, cell based functional assay (AID 504329)
Conditions: percent inhibition, at 12.5 µM, active compounds read high

Row | Structure (SMILES) | inhibition
1 | CN(CC(=O)Nc1ccccc1Br)C(=O)COc1cccc2c1OC(C)(C)C2 | -2.61%
2 | Cc1cc(OCC(=O)N(C)C2CCCCC2)ccc1Cl | 1.86%
3 | COc1ccc(C2CC(c3cccs3)=NN2C(=O)CSc2nc(=O)n3ccccc3n2)cc1 (stereo unspecified) | -0.56%
4 | Cc1ccc(NC(=O)CN2C(=O)CN=C(c3ccccc3)c3cc(Cl)ccc32)cc1 | 24.3%
5 | CN(C)c1ccc(NC(=O)CN2C(=O)CN=C(c3ccccc3)c3ccccc32)cc1 | -10.1%
6 | c1ccc(CCNc2nc(-c3ccccn3)nc3ccccc23)cc1 | 21%
7 | CCCN(CCC)c1nc(-c2ccccn2)nc2ccccc12 | 10.6%
8 | Oc1ccccc1-c1nc(NCc2ccco2)c2ccccc2n1 | -19.2%
9 | CN1CCN(c2nc(-c3ccccn3)nc3ccccc23)CC1 | 10.9%
10 | C/C(=N\Nc1nc(-c2ccccn2)nc2ccccc12)c1ccc(F)cc1 | 0.16%
11 | c1ccc(CNc2nc(-c3ccccn3)nc3ccccc23)cc1 | 24.8%
12 | CCC(C)Nc1nc(-c2cccc(OC)c2O)nc2ccccc12 (stereo unspecified) | 4.38%
13 | c1ccc(N2CCN(c3nc(-c4ccccn4)nc4ccccc34)CC2)cc1 | 18.4%
14 | Cc1noc(C)c1C(=O)OCC(=O)Nc1ccc(N2CCOCC2)cc1 | 5.46%
15 | O=C(Nc1ccc(OC(F)F)cc1)c1cc(S(=O)(=O)N2CCOCC2)ccc1N1CCCC1 | -1.31%
16 | Cc1[nH]c2ccccc2c1C(=O)CNc1nccs1 | -1.86%
17 | Cc1cccc(-c2nc(C#N)c(N3CCCCC3)o2)c1 | 3.65%
18 | COc1ccc(C2(OC)Oc3cc(OC)ccc3C(=O)C2(O)OC)cc1 (stereo unspecified) | -14.3%
19 | COC(=O)c1ccccc1NC(=O)C1CCN(S(C)(=O)=O)CC1 | -15.6%
20 | CCCCCN(C(=O)CCC(=O)OCC(=O)c1cccc(OC)c1)c1c(N)n(CCCC)c(=O)[nH]c1=O | -2.41%
21 | O=C(O)CCNc1ccc(NCCC(=O)O)c2c1C(=O)c1ccccc1C2=O | 22.7%
22 | O=C1c2cccc(NCCNCCO)c2C(=O)c2cccc(NCCNCCO)c21 | 28%
23 | O=C(O)c1ccccc1NCCO | -4.36%

Row | Structure (SMILES) | inhibition
24 | OCCNCCO | -1.33%
25 | Cc1ccc(C2/C(=C(\O)c3c(C)nc4ccccn34)C(=O)C(=O)N2CCN(C)C)o1 (stereo unspecified) | -13.9%
26 | COc1ccc(NC(=O)COC(=O)CCCOc2ccc(Cl)cc2Cl)cc1Cl | -5.19%
27 | Cc1[nH]nc2c1C(c1cnn(C)c1)C(C#N)=C(N)O2 (stereo unspecified) | -1.46%
28 | COc1ccc(NC(=S)NNc2ccc([N+](=O)[O-])cc2S(=O)(=O)Nc2ccc(C)cc2C)cc1 | 17.3%
29 | Cc1ccc(NS(=O)(=O)c2cc([N+](=O)[O-])ccc2NNC(=S)Nc2cc(C)ccc2C)c(C)c1 | 21.2%
30 | Cc1cc(C)nc(NC(=NCc2ccc3c(c2)OCO3)NC(=O)Nc2ccccc2)n1 | 12.4%
31 | O=S(=O)(NC1CCC(NS(=O)(=O)c2c(F)cccc2F)CC1)c1ccc2c(c1)OCCO2 (stereo unspecified) | 6.49%
32 | O=C(O)c1ccc(N/N=C/c2ccnc3ccccc23)cc1 | 12.7%
33 | Nc1nc(N)c(N=Nc2ccc(C(=O)O)cc2)c(N)n1 | 17.8%
34 | CC(=NCCN1CCOCC1)c1c(O)n(-c2ccccc2C)c(=O)[nH]c1=O | 5.2%
35 | COc1ccc(Nc2ccc(S(=O)(=O)N3CCCCC3)cc2[N+](=O)[O-])cc1Cl | 21%
36 | COc1ccc(Nc2ccc(S(=O)(=O)N3CCCCC3)cc2[N+](=O)[O-])cc1 | 21%
37 | COc1ccccc1Nc1ccc(S(=O)(=O)N2CCCCC2)cc1[N+](=O)[O-] | 22.4%
38 | COc1cc(Nc2ccc(S(=O)(=O)N3CCN(C)CC3)cc2[N+](=O)[O-])cc(OC)c1 | 18.2%
39 | CSCCC(NS(=O)(=O)c1cccc(C(F)(F)F)c1)C(=O)N(C)Cc1ccc2c(c1)OCCO2 (stereo unspecified) | -15.2%
40 | C/C(=N\Nc1ccccc1)c1c(O)n(-c2ccccc2)c(=O)[nH]c1=O | -15.4%
41 | N#C/C(=C/c1ccccc1[N+](=O)[O-])c1nc(C2CC2)cs1 | 16.5%
42 | N#C/C(=C\c1ccc([N+](=O)[O-])cc1)c1nc(C2CC2)cs1 | -3.47%
43 | CN(CC(=O)NC(=O)NC1CCCCC1)c1ccccc1 | -19.7%
44 | CCCc1nnc(SCC(=O)Nc2cc(C)on2)n1CCOC | -2.31%
45 | O=C(O)c1cc(S(=O)(=O)N2CCCCC2)sc1Cl | 0.17%
46 | Cc1[nH]n(-c2ccccc2)c(=O)c1N=Nc1ccc2c(c1)OCO2 | 1.81%
